# Source: PubChem BioAssay (National Center for Advancing Translational Sciences (NCATS))
# The list is not random: actives were taken first. Their share in the collection is about 7.9%.
# HCV inh: qHTS Assay for Inhibitors of Hepatitis C Virus (HCV); Potency, µM (series often up to 41.8 µM), without a hit: at the top dose activity change, negative = inhibition, actives largely listed as inhibitors; Huh7.5.1 HCVcc-Cre infection, luciferase reporter, 44 h; hit rate 3.4% among 340,000; active means well fitted inhibition curve with a large enough effect; inconclusive means small, poorly fitted or top-dose-only effect, or another doubt; inactive means no such curve, though single readings can be large or run the other way; further: potency means the concentration at half of the fitted maximal effect
#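 Luciferase read-out (15 sec integration) after a 15 min room-temperature substrate step quantifies HCVcc-Cre infection. Cells, 1,000 per well, had compound added 4 h post-plating, then virus at ~0.5 moi, and were cultured 44 h.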
# FMDV inh: High Throughput Screening for Foot and Mouth Disease Virus Antivirals; FMDV antiviral cell-based qHTS; Potency, µM (titrated, usually from 57.9 µM), without a hit: at the top dose activity change, negative = inhibition, most hits filed as inhibitors; hit rate 1.2% among 410,000; AID 1159524, 2015; calls by dose curve; tested in HEK293T cells; further: read-out not given here; potency means the concentration at half of the fitted maximal effect; nearly all actives have a fitted effect of over 45% in size
# Lassa entry inh: qHTS for Inhibitors of binding or entry into cells for Lassa Virus; hit rate 1.2% among 300,000; Lassa virus pseudotype entry inhibition, cell reporter; Potency, µM (titrated, usually from 37.9 µM), for the others: top-dose activity change, negative = inhibition, usual class: inhibitors; calls by dose curve; tested in HEK293 cells; further: potency means the concentration at half of the fitted maximal effect; nearly all actives have a fitted effect of over 50% in size
# MARV entry inh: qHTS for inhibitors of binding or entry into cells for Marburg Virus; Marburg virus pseudotyped entry inhibition, cell reporter; Potency, µM (doses to about 37.8 µM), inactives show top-dose activity change, negative = inhibition, actives largely listed as inhibitors; hit rate 1.8% among 300,000; calls by dose curve; tested in HEK293 cells; further: potency means the concentration at half of the fitted maximal effect
# HCMV antiviral: qHTS Assay for inhibitors of the human cytomegalovirus (HCMV). HFF cells, HCMV-luciferase reporter, 72 h; hits give low values. activity change, negative = inhibition, % at 57.5 µM. hit rate 4.5% among 410,000; in the data active means activity change below about -60%; inconclusive means no clear call, values can overlap the other calls; inactive means above about -39%
#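 Two compound doses tested in HFFs infected with HCMV-luciferase, MOI 1 PFU/cell, 72 h at 37C. Lysate luminescence read with OneGlo; data normalized against buffer-only and 10uM Salinomycin inhibitor controls.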
# Starred values were filed as active, the others as inactive; ? = inconclusive; nt = not tested or not shown; [ ] = remark or other dose. On the % scale 0 is the no-effect control and ±100 the full control effect.
SMILES,HCV inh,FMDV inh,Lassa entry inh,MARV entry inh,HCMV antiviral
COc1cc2c(cc1OC)/C(=C/c1ccc(Cl)cc1)C(=O)OC2,-5%,40µM*,-15%,?,0
Cc1c(N/N=C(\C#N)C(=O)c2ccc(Cl)cc2)c(=O)n(-c2ccccc2)n1C,?,-2%,?,4.1µM*,-100*
Cc1ccc(NC(=O)c2ccc(CN3CC(=O)N4CCCCC4C3=O)cc2)cc1C (stereo unspecified),nt,7%,2%[46.1 µM],nt,142
COc1ccc(S(=O)(=O)N2c3cc(Cl)ccc3Oc3nc4ccccc4nc32)cc1,?,69%,-8%,-10%,-89*
COc1cccc(/C=N/NC(=O)CNC(=O)c2ccc3c(c2)OCCO3)c1O,8%,-20%,?,-28%,12
CCn1c(/C=C/N(C(C)=O)c2ccccc2)[n+](CC)c2ccc(Cl)cc21,5%,-7%,-3%,-14%,-16
CCCCCn1c(=O)[nH]c2cc(C(=O)Nc3cc(OC)cc(OC)c3)ccc2c1=O,nt,-25%,0%[46.1 µM],17%[46.1 µM],-4
Cc1ccc(CNC(=O)Cn2ncc3c([nH]c4ccc(C)cc43)c2=O)cc1,nt,3%,15%[46.1 µM],nt,2
CC(C)(C)c1ccc(-c2nc(-c3ccncc3)no2)cc1,-21%,?,?,?,-70*
CC(=O)Oc1ccccc1/C=C/c1nc2ccccc2c(=O)o1,7%,?,2µM*,?,-10
CCCCOc1c(Br)cc(CNCCCN2CCOCC2)cc1OC,4µM*,-6%,?,?,-24
Cc1ccc2nc(/C(C#N)=C/c3ccc(-c4ccc(F)cc4F)o3)[nH]c2c1,nt,-22%,-14%[46.1 µM],nt,-22
Cc1ccc(C)c(Nc2ncnc(N)c2[N+](=O)[O-])c1,6%,-17%,0%,-19%,-27
Cc1onc(-c2ccccc2)c1C(=O)OCC(=O)Nc1ccc(OC(F)(F)F)cc1,11µM*,?,nt,nt,-24
O=S(=O)(N=C(NS(=O)(=O)c1ccc(Cl)cc1)c1ccccc1)c1ccc(Cl)cc1,30%,28%,-1%,7%,-39
S=C(NCCc1ccccn1)Nc1ccccc1Cl,-2%,50%,nt,nt,43
Cc1ccc(NC(=O)Cc2n[nH]c(=O)c3ccccc23)cc1S(=O)(=O)N1CCCCCC1,10µM*,-14%,?,?,-69*
O=C(OCC(=O)N1CCc2ccccc21)c1c2c(nc3ccccc13)CCCCC2,2.8µM*,3%,?,?,?
Cc1ccc(Cl)cc1N1CCN(C(=O)c2cnn(-c3ccc(Cl)cc3)c2C2CCNCC2)CC1,nt,-25%,?,nt,-101*
COc1ccc(OC)c(CN2C(=O)CN(S(C)(=O)=O)CC2(C)C(=O)NCc2ccccc2)c1 (stereo unspecified),nt,-10%,nt,nt,-14
CN[C@H]1CCc2cc(OC)c(OC)c(OC)c2-c2ccc(N(C)CC(OC)OC)c(=O)cc21,1%,-10%,nt,nt,-74*
Cc1ccc(-c2nc(-c3ccccc3)no2)cc1,10%,11µM*,?,?,15
C[C@@H]1COc2cccc(NCCO)c2S(=O)(=O)N1,nt,nt,5%[46.1 µM],nt,5
CC(C)Cc1nc2cc(NS(=O)(=O)N(C)C)cc(C(=O)N3CC4(C)CC3CC(C)(C)C4)c2n1C (stereo unspecified),nt,23%,nt,nt,nt
O=C(Nc1cccc(C(F)(F)F)c1)C1CCCCC1,7%,-22%,-19%,-19%,21
SMILES,HCV inh,FMDV inh,Lassa entry inh,MARV entry inh,HCMV antiviral
Cc1cc2c(cc1C)NC(c1cccc(Br)c1)=C(N(Cc1ccccc1)C(=O)C(=O)c1ccccc1)C(=O)N2,nt,nt,nt,nt,-6
O=C(NCCCN1CCCC1)c1ccc2c(c1)N(Cc1ccccc1F)C(=O)c1ccccc1S2(=O)=O,?,16%,nt,nt,0
NC(=O)C1Cc2ccccc2CN1C(=O)c1cc(C2CC2)nn1-c1ccccc1 (stereo unspecified),?,-22%,nt,nt,-77*
COc1cc2c(cc1OC)CN(Cc1cc(=O)n3c(-c4ccccc4)csc3n1)CC2,-30%,-15%,?,?,-73*
COc1ccccc1N=c1sc2ccccc2n1C,1.8µM*,nt,-2%,-17%,-26
NC(=O)c1ccsc1NC(=O)CCS(=O)(=O)c1ccc(F)cc1,?,?,9%[46.1 µM],-12%,-63*
CN1/C(=C\C(=S)Nc2ccccc2)C(C)(C)c2ccccc21,?,-21%,-16%[46.1 µM],?,-71*
COc1cccc(C(=O)NCC2Cc3cccc(-c4nc(C)cnc4C)c3O2)c1OC (stereo unspecified),nt,-3%,nt,nt,nt
COc1cccc(-c2nnc(NC(=O)c3ccc(S(=O)(=O)N4CC(C)OC(C)C4)cc3)o2)c1 (stereo unspecified),?,-11%,?,?,-94*
O=C(c1ccc2c(c1)N(Cc1cccc(Cl)c1)C(=O)c1ccccc1S2(=O)=O)N1CCN(c2ccccn2)CC1,14µM*,-6%,nt,nt,-84*
O=C(c1ccc(CSc2ccc(Cl)cc2)cc1)N1CCCC1,?,12%,nt,nt,-63*
NC(N)=N/N=C/c1ccc(OCc2ccc(Cl)cc2)cc1,?,-16%,?,?,15
CCOc1ccccc1N=Nc1c(C)[nH]n(C(N)=S)c1=O,10µM*,-22%,12%[46.1 µM],14%[46.1 µM],-85*
Cc1cccc(NC(=O)CSc2nc3nc4c(cc3c(=O)n2-c2ccccc2)CCCC4)c1,?,-22%,-3%,10µM*,-33
Oc1[nH]c2ccccc2c1N=Nc1nc(Nc2ccccc2)nc(N2CCOCC2)n1,14µM*,?,nt,nt,-103*
CCN1C[C@@H]2[C@@H]3C(=O)N(C)C(=O)[C@@H]3[C@](CC)(C1=O)N2C(=O)c1ccc(Cl)cc1,1%,0%,nt,nt,6
NS(=O)(=O)c1ccc(CNC(=O)c2ccc(NS(=O)(=O)c3cccs3)cc2)cc1,7%,8%,-16%,3%,-22
COc1ccc(S(=O)(=O)N2c3ccc(F)cc3CCC2C)cc1 (stereo unspecified),3%,-26%,nt,nt,-78*
CC(=O)OC[C@H]1O[C@@H](ON=CC[C@@H]2C=C[C@@H](OC(C)=O)[C@@H](COC(C)=O)O2)[C@@H](OC(C)=O)[C@@H](OC(C)=O)[C@@H]1OC(C)=O,nt,nt,nt,-12%[14.2 µM],nt
Cc1ccccc1C(=O)Nc1nnc2n1CCS2,nt,74%,-3%[46.1 µM],nt,48
NS(=O)(=O)c1ccc(NC(=O)c2ccc(S(=O)(=O)N3CCCCCC3)cc2)cc1,-1%,-11%,-6%,-1%,-64*
CSc1cccc(NC(=S)N2CCC(c3ccccc3)C2)c1 (stereo unspecified),-29%,15%,?,?,-82*
CCOc1cccc2sc(N(CCCN(C)C)C(=O)c3ccc(S(=O)(=O)N(CC)Cc4ccccc4)cc3)nc12,?,-25%,?,?,?
Cc1cccc2cc(CN(Cc3ccccc3)C(=S)NCCCN(C)C)c(=O)[nH]c12,?,-13%,-27%[46.1 µM],4µM*,?
